This passage reports AC50 and outcome results from PubChem BioAssay (EPA / NIEHS).

“And” between values parts separate entries of the source, which are not always exact repeats. Identical values can stand only once. Results filed as inconclusive are left out. The source holds several records for some structures; these can differ, active in one and inactive in another. The source made the active and inactive calls. Rule for the calls: active = hit-call score of the fitted dose curve at least 0.9, where 1 is the maximum; inconclusive = response in the unintended direction; inactive = score below 0.9.

The target in experiment [1] is human Mitogen- and Stress-activated Protein Kinase-1 (Msk1), RPS6KA5 (gene 9252) (UniProt O75582). Nature of the experiment: NVS_ENZ_hMsk1: NovaScreen (NVS) Enzymatic Assay for human Mitogen- and Stress-activated Protein Kinase-1 (Msk1) (AID 2283187). A digest of the protocol: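 Chemicals first run in duplicate at 25 uM, with actives followed up in singleton concentration series to 50 uM maximum. Enzyme activity came from substrate/product mobility-shift separation with fluorescence detection after 1 h incubation of the recombinant protein.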

The target of experiment [2] is human p21 Activated Kinase 4 (PAK4), PAK4 (gene 10298) (UniProt O96013). Nature of the experiment: NVS_ENZ_hPAK4: NovaScreen (NVS) Enzymatic Assay for human p21 Activated Kinase 4 (PAK4) (AID 2283189). A digest of the protocol: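 Extracted PAK4 enzyme activity read by fluorescence with mobility-shift separation 1 h after chemical addition. Duplicate single-concentration screen at 25 uM, DMSO as negative control.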

The target of experiment [3] is human Matrix Metalloproteinase-9 (MMP9), MMP9 (gene 4318) (UniProt P14780). Nature of the experiment: NVS_ENZ_hMMP9: NovaScreen (NVS) Enzymatic Assay for human Matrix Metalloproteinase-9 (MMP9) (AID 2283190).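 Note: cell-free recombinant MMP9 protease activity read by fluorescent substrate signal; active means inhibition seen as loss of fluorescence signal versus DMSO.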 In outline: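 Screening concentration 25 uM, duplicate wells, then dose series for confirmation. Cell-free enzymatic reaction measured by fluorescence intensity 1 h post-dosing; decreased signal versus DMSO taken as activity.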

Experiment [4] addresses human Phosphodiesterase 4A1 (PDE4A1), PDE4A (gene 5141) (UniProt P27815). Nature of the experiment: NVS_ENZ_hPDE4A1: NovaScreen (NVS) Enzymatic Assay for human Phosphodiesterase 4A1 (PDE4A1) (AID 2283191). A digest of the protocol: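 Fluorescent substrate turnover by recombinant PDE4A1 read after 1 h by mobility-shift separation. Primary duplicate screen at 25 uM; hits retested in concentration series with a 50 uM maximum, relative to DMSO.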

The target of experiment [5] is cAMP-dependent protein kinase catalytic subunit alpha (Homo sapiens) (UniProt P17612). Put plainly: NVS_ENZ_hPKA: NovaScreen (NVS) Enzymatic Assay for human Protein Kinase A (PKA) (AID 2283192). In outline: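 Cell-free kinase activity read by fluorescence after mobility-shift separation of substrate and product, 1 h post-dosing. Single-concentration duplicate screen (25 uM) preceded singleton concentration series (top 50 uM); loss of signal versus DMSO.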

The target of experiment [6] is human Phosphodiesterase 5 (PDE5), PDE5A (gene 8654) (UniProt O76074). Put plainly: NVS_ENZ_hPDE5: NovaScreen (NVS) Enzymatic Assay for human Phosphodiesterase 5 (PDE5) (AID 2283194). In outline:
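Screening began in duplicate at 25 uM, with actives taken into concentration-response. Enzyme activity of recombinant PDE5 toward its substrate was measured at 1 h by fluorescence mobility-shift detection, relative to DMSO controls.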

The target in experiment [7] is human Phosphodiesterase 10 (PDE10), PDE10A (gene 10846) (UniProt Q9Y233). Nature of the experiment: NVS_ENZ_hPDE10: NovaScreen (NVS) Enzymatic Assay for human Phosphodiesterase 10 (PDE10) (AID 2283195). In outline:
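Biochemical single-readout PDE10A assay, cell-free, extracted protein. Compounds first screened at 25 uM in duplicate, hits then titrated to 50 uM max. Activity measured after 1 h; loss-of-signal fitted against DMSO negative control.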

Experiment [8] has as its target human Phosphoinositide 3-kinase alpha (PI3Ka), PIK3CA (gene 5290) (UniProt P42336). Put plainly: NVS_ENZ_hPI3Ka: NovaScreen (NVS) Enzymatic Assay for human Phosphoinositide 3-kinase alpha (PI3Ka) (AID 2283196). In outline: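 Duplicate single-point screen (25 uM), then singleton dose-response (max 50 uM) for compounds meeting the threshold. Cell-free kinase reaction, 1 h; fluorescent mobility-shift readout.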

In experiment [9] the target is human Protein Phosphatase, Mg2+/Mn2+ Dependent 1A (PPM1A), PPM1A (gene 5494) (UniProt P35813). Put plainly: NVS_ENZ_hPPM1A: NovaScreen (NVS) Enzymatic Assay for human Protein Phosphatase, Mg2+/Mn2+ Dependent 1A (PPM1A) (AID 2283198). A digest of the protocol: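 Primary screen in duplicate at 25 uM, with actives then titrated to a maximum of 50 uM. Recombinant PPM1A dephosphorylation of fluorescent substrate measured at 1 h, with substrate and product separated by mobility shift; inhibition fitted against DMSO.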

A further experiment deals with PPP2CA (gene 5515) (UniProt P67775). Put plainly: NVS_ENZ_hPPP2CA: NovaScreen (NVS) Enzymatic Assay for human Protein Phosphatase 2 Aatalytic subunit Alpha (PPP2CA) (AID 2283199). In outline: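 Cell-free phosphatase activity: fluorescent substrate turnover by recombinant human enzyme, resolved by mobility shift at 1.33 h. Compounds passing the 25 uM duplicate primary screen were rerun in singleton series with a 50 uM top concentration.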

The target of experiment [10] is Serine/threonine-protein phosphatase PP1-alpha catalytic subunit (Homo sapiens) (UniProt P62136). Put plainly: NVS_ENZ_hPPP1CA: NovaScreen (NVS) Enzymatic Assay for human Protein Phosphatase 1 Aatalytic subunit Alpha (PPP1CA) (AID 2283200). In outline:
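Chemicals were first screened in duplicate at 25 uM, and those passing threshold (e.g. 30% inhibition) were run as concentration series to 50 uM. Cell-free recombinant protein, 1.33 h read, fluorescent substrate/product mobility-shift detection, normalised to DMSO.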

In experiment [11] the target is human Protein Tyrosine Phosphatase Non-receptor Type 1 (PTPN1), PTPN1 (gene 5770) (UniProt P18031). Put plainly: NVS_ENZ_hPTPN1: NovaScreen (NVS) Enzymatic Assay for human Protein Tyrosine Phosphatase Non-receptor Type 1 (PTPN1) (AID 2283201). In outline: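 Chemicals were first tested in duplicate at 25 uM, and those passing threshold went on to singleton concentration series topping at 50 uM. Recombinant enzyme, specific substrate, product separated by mobility shift, fluorescence read at 1.33 h; activity loss relative to DMSO.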

In experiment [12] the target is Tyrosine-protein phosphatase non-receptor type 11 (Homo sapiens) (UniProt Q06124). Nature of the experiment: NVS_ENZ_hPTPN11: NovaScreen (NVS) Enzymatic Assay for human Protein Tyrosine Phosphatase Non-receptor Type 11 (PTPN11) (AID 2283202). A digest of the protocol:
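Compounds first tested in duplicate at 25 uM; those reaching ~30% inhibition rerun in singleton concentration-response, top 50 uM. Phosphatase activity measured after 0.5 h by fluorescence with mobility-shift separation, relative to DMSO.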

The target in experiment [13] is human Phosphatase and Tensin Homolog (PTEN), PTEN (gene 5728) (UniProt P60484). Nature of the experiment: NVS_ENZ_hPTEN: NovaScreen (NVS) Enzymatic Assay for human Phosphatase and Tensin Homolog (PTEN) (AID 2283203). In outline: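 Loss of fluorescent product signal after mobility-shift separation reports PTEN activity, recombinant human enzyme, 1 h after compound addition. Single 25 uM duplicate screen, then concentration-response on actives; DMSO baseline.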

Experiment [14] addresses Tyrosine-protein phosphatase non-receptor type 12 (Homo sapiens) (UniProt Q05209). Put plainly: NVS_ENZ_hPTPN12: NovaScreen (NVS) Enzymatic Assay for human Protein Tyrosine Phosphatase Non-receptor Type 12 (PTPN12) (AID 2283204). A digest of the protocol:
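Single-concentration duplicates (25 uM) preceded singleton concentration-response up to 50 uM for chemicals passing threshold. Cell-free recombinant PTPN12 activity was read 1.33 h after dosing via fluorescence after mobility-shift separation; loss of signal versus DMSO.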

Experiment [15] addresses Tyrosine-protein phosphatase non-receptor type 13 (Homo sapiens) (UniProt Q12923). Nature of the experiment: NVS_ENZ_hPTPN13: NovaScreen (NVS) Enzymatic Assay for human Protein Tyrosine Phosphatase Non-receptor Type 13 (PTPN13) (AID 2283205). A digest of the protocol:
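Screened first at a single 25 uM in duplicate; compounds passing the threshold (e.g. 30% inhibition) were rerun in concentration series, top 50 uM. Recombinant enzyme, fluorescent substrate, mobility-shift separation, 0.5 h read. Data fitted as inhibition relative to DMSO.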

Experiment [16] concerns the target human Protein Tyrosine Phosphatase Non-receptor Type 2 (PTPN2), PTPN2 (gene 5771) (UniProt P17706). Put plainly: NVS_ENZ_hPTPN2: NovaScreen (NVS) Enzymatic Assay for human Protein Tyrosine Phosphatase Non-receptor Type 2 (PTPN2) (AID 2283207). A digest of the protocol: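 Activity measured as fluorescence after mobility-shift separation of substrate and product, 1 h after compound. Duplicate single-point 25 uM primary testing, concentration series for actives; inhibition scored as signal loss relative to DMSO baseline.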

Experiment [17] deals with human NIMA (Never In Mitosis Gene A)-Related Kinase 2 (NEK2), NEK2 (gene 4751) (UniProt P51955). Put plainly: NVS_ENZ_hNEK2: NovaScreen (NVS) Enzymatic Assay for human NIMA (Never In Mitosis Gene A)-Related Kinase 2 (NEK2) (AID 2283188). A digest of the protocol:
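Compounds were first screened in duplicate at 25 uM, with actives followed up in concentration series. Recombinant NEK2 activity, cell-free, was read 1 h after dosing by fluorescence intensity after mobility-shift separation. Signal loss was scored against DMSO.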

The target in experiment [18] is human Protein Tyrosine Phosphatase Non-receptor Type 4 (PTPN4), PTPN4 (gene 5775) (UniProt P29074). Put plainly: NVS_ENZ_hPTPN4: NovaScreen (NVS) Enzymatic Assay for human Protein Tyrosine Phosphatase Non-receptor Type 4 (PTPN4) (AID 2283208). A digest of the protocol: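 Screened in duplicate at 25 uM, with hits then titrated to a top concentration of 50 uM. Recombinant Sf9-derived PTPN4 turnover was read by fluorescence with electrophoretic separation, 1.33 h after compound addition. DMSO served as baseline.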

Chain of human Phosphoinositide 3-kinase alpha (PI3Ka), PIK3CA (gene 5290) (P42336 whole entry, looked up): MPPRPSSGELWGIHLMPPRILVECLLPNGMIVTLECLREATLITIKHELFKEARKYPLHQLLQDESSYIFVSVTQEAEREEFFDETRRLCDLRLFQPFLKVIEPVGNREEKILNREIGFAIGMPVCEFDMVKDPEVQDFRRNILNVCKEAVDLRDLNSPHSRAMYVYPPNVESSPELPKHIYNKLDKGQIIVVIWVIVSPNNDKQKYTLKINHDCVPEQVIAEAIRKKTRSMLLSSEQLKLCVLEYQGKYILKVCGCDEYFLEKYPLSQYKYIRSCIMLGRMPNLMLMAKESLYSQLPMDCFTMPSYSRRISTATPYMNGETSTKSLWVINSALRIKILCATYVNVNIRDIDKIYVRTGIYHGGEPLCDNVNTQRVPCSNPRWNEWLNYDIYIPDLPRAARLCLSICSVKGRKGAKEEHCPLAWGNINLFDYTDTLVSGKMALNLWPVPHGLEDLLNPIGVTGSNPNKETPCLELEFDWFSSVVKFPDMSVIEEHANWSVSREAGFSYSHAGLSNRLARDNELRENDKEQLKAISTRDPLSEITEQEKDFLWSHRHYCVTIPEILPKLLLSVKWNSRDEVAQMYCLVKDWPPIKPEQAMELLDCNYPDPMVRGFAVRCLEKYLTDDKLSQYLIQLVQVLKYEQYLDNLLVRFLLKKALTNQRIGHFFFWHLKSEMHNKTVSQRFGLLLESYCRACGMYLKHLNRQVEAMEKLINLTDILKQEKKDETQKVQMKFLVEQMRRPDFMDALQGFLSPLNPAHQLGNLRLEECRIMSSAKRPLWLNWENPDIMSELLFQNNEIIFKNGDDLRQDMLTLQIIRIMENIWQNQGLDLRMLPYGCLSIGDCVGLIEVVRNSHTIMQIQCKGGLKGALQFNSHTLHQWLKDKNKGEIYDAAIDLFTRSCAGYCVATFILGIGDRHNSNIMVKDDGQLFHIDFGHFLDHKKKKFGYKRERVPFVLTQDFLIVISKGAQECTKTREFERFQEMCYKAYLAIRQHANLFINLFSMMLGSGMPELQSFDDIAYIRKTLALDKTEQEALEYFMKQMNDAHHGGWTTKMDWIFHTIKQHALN
Chain of human Matrix Metalloproteinase-9 (MMP9), MMP9 (gene 4318) (P14780 whole entry, looked up): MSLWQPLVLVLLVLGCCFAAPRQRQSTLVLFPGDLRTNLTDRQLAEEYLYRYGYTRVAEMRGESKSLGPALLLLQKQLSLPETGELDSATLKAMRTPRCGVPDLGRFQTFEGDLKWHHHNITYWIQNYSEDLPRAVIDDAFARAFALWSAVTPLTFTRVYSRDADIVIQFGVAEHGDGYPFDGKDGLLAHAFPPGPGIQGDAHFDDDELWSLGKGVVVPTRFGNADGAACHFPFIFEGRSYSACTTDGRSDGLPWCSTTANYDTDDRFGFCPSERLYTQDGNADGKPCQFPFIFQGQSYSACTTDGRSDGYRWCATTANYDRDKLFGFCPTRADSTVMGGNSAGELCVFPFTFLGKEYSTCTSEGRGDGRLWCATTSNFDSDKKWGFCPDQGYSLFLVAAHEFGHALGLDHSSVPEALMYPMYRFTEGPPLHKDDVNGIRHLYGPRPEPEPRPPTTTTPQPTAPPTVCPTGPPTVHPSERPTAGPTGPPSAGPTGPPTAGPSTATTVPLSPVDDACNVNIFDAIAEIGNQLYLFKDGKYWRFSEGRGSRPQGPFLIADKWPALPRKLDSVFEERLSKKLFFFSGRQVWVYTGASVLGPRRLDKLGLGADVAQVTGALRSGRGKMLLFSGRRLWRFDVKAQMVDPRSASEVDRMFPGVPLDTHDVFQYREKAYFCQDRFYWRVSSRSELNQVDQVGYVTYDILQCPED
Chain of human Phosphatase and Tensin Homolog (PTEN), PTEN (gene 5728) (P60484 whole entry, looked up): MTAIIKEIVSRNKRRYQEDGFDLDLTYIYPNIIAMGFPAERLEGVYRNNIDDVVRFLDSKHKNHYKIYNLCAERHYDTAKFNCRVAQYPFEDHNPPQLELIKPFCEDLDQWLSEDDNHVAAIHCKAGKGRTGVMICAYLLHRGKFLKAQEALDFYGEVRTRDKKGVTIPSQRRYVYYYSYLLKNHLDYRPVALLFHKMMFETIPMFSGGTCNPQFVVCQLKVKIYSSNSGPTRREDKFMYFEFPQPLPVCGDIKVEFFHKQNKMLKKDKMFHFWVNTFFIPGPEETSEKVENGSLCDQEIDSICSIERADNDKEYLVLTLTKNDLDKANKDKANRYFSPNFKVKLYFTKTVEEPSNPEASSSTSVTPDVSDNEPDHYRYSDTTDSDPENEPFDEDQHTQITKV
Chain of Tyrosine-protein phosphatase non-receptor type 13 (Homo sapiens) (Q12923 whole entry, looked up): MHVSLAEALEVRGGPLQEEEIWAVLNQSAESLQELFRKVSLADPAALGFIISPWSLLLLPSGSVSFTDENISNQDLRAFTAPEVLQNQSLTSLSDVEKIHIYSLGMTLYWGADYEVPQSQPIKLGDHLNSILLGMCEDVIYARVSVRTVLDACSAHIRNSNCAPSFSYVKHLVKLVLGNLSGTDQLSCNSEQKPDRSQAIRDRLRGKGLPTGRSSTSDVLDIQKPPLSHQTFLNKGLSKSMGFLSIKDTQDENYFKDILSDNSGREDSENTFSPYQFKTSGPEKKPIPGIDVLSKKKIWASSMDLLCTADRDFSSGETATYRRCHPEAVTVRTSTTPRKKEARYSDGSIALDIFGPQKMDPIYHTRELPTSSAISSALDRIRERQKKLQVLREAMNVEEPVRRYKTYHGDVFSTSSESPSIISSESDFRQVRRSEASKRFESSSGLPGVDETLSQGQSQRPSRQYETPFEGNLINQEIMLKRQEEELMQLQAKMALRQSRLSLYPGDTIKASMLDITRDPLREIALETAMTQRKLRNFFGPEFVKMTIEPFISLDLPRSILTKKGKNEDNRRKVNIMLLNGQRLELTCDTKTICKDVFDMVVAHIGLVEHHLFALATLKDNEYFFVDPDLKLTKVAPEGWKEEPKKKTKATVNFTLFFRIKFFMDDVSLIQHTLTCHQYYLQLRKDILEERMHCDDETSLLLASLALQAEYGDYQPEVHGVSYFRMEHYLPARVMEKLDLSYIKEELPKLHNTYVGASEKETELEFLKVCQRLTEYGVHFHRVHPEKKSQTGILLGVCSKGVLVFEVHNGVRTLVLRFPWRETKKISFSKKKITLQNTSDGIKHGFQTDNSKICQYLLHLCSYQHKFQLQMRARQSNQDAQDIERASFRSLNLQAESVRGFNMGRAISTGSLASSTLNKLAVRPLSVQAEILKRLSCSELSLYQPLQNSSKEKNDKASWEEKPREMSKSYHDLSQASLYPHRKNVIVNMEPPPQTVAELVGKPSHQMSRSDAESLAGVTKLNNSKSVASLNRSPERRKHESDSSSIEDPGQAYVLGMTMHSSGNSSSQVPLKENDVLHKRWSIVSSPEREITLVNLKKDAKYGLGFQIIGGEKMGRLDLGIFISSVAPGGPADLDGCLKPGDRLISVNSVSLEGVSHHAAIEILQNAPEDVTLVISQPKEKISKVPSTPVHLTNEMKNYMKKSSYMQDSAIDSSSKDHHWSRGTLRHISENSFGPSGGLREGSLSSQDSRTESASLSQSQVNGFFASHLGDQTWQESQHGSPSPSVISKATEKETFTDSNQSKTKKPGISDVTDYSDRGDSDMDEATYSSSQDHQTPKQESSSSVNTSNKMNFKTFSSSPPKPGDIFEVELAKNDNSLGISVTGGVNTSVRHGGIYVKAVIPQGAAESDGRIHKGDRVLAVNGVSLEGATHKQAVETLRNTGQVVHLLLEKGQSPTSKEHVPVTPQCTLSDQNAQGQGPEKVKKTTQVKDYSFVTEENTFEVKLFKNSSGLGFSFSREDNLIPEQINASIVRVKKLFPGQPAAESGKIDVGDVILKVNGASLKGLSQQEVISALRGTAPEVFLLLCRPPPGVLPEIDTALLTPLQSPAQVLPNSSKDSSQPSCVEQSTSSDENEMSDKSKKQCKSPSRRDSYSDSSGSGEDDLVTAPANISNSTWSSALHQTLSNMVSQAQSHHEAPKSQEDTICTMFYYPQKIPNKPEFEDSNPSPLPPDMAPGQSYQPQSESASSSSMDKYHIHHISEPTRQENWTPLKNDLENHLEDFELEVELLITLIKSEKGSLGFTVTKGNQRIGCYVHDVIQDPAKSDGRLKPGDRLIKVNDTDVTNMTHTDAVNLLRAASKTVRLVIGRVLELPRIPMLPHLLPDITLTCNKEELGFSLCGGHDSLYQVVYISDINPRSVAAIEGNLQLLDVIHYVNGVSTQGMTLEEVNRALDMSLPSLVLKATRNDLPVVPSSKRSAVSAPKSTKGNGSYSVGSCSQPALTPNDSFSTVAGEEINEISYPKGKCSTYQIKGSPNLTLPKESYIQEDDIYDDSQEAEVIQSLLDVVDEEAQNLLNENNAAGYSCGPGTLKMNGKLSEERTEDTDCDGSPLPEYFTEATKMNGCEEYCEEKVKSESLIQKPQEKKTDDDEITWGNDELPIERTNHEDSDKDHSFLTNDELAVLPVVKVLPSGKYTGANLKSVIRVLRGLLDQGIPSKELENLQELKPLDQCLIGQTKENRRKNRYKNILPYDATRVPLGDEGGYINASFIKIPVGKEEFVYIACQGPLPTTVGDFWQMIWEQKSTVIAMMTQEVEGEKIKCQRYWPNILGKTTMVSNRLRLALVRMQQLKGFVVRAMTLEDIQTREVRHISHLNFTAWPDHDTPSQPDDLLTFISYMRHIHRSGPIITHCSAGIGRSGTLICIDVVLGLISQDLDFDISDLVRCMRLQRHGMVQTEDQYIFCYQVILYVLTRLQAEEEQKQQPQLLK
Chain of human Protein Tyrosine Phosphatase Non-receptor Type 2 (PTPN2), PTPN2 (gene 5771) (P17706 whole entry, looked up): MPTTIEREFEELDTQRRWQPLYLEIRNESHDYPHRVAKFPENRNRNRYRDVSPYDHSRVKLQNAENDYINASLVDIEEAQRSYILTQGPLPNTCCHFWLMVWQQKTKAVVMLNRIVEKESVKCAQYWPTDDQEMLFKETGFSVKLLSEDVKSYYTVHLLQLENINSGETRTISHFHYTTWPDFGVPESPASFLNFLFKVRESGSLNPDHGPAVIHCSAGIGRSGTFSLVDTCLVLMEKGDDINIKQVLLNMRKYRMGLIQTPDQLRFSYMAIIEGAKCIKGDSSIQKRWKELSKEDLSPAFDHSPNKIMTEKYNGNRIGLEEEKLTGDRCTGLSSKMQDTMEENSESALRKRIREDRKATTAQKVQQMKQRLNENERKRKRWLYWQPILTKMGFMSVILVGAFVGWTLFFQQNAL

With `O=S(=O)(O)C(F)(F)C(F)(F)C(F)(F)C(F)(F)C(F)(F)C(F)(F)C(F)(F)C(F)(F)F`, the AC50 in [1] is 24.1 µM (active); in experiment [2], 25 µM (active); in experiment [4], 5.35 µM (active); in [5], 36.3 µM (active) and 47.7 µM (active); in experiment [6], 25 µM (active) and 21.9 µM (active); in [8], 6.79 µM (active) and 4.5 µM (active) and 8.3 µM (active). Also, the AC50 with PPP2CA (gene 5515) was 7.02 µM (active) and 5.37 µM (active); in experiment [10] it was 11.5 µM (active) and 18.4 µM (active); in [11], 26.9 µM (active); in experiment [12], 19.6 µM (active) and 15.5 µM (active); in [13], 7.35 µM (active) and 26.9 µM (active); in [14], 20.7 µM (active) and 30 µM (active) and 30.1 µM (active). Besides, the AC50 was 10.5 µM (active) and 36.6 µM (active) in experiment [15]; 38.9 µM (active) in [16]. In addition, the compound was classed as inactive in [3], in [7], in experiment [9] and in experiment [11].
Regarding `COP(=S)(OC)Oc1ccc([N+](=O)[O-])cc1`, the outcome in experiment [4] was inactive.
As to `CCOc1nc(NC)nc(NC(=O)NS(=O)(=O)c2ccccc2C(=O)OC)n1`, in experiment [4], the AC50 is 14.8 µM (active).
On to `C#CCN1C(=O)COc2cc(F)c(N3C(=O)C4=C(CCCC4)C3=O)cc21`, for which, in experiment [16], the compound was called inactive.
`CC1(C)C(C=C(Cl)Cl)C1C(=O)OC(C#N)c1ccc(F)c(Oc2ccccc2)c1` (stereo not given): in experiment [17], the compound was classed as inactive.
`Oc1cc(Cl)ccc1Oc1ccc(Cl)cc1Cl`: the result (in experiment [2]; in experiment [3]; in [6]; with PPP2CA (gene 5515); in [12]; in [14]) was inactive.
Regarding `CC(C)(C)C(O)C(Oc1ccc(Cl)cc1)n1cncn1` (stereo not given), the result (in experiment [4]; in experiment [6]; in [7]; in the experiment with PPP2CA (gene 5515); in [13]; in experiment [14]) was inactive. In addition, the outcome in experiment [15] and in [16] was inactive.
Take `COc1nn(CSP(=S)(OC)OC)c(=O)s1`: the concentration at half-maximal activity (AC50) in experiment [4] was 9.55 µM (active).
With `Cc1cc(C)nc(NC(=O)NS(=O)(=O)c2ccccc2C(=O)OC2COC2)n1`, in experiment [18], the AC50 was 4.96 µM (active).
On to `O=C(O)C(F)(F)C(F)(F)C(F)(F)C(F)(F)C(F)(F)C(F)(F)C(F)(F)F`, for which the compound was classed as inactive in experiment [1], in [3], in experiment [5], in experiment [11], in experiment [12] and in experiment [13]. Besides, the result in [14], in [15] and in [16] was inactive. For the same compound, the AC50 in [8] is 11.3 µM (active); in the experiment with PPP2CA (gene 5515), 25 µM (active); in [10], 493 nM (active).
Take `[2H]C1([2H])[n+]2ccccc2-c2cccc[n+]2C1([2H])[2H]`: the AC50 in experiment [10] was 4960 nM (active); in experiment [13] it was 2.29 nM (active). Moreover, the call in [12] was inactive.
Turning to `Cc1[nH]c(=O)n(C(C)(C)C)c(=O)c1Cl`, the AC50 in experiment [6] is 9.17 µM (active). For the same compound, in [11], the compound was called inactive.
